OTUD3 inh – inhibitors of human OTUD3 deubiquitinase | purified OTUD3, Ub-rhodamine fluorescence, 2 h | inhibition, % at 25 µM | 0.7% of 47,000 active
Target sequence (Q5T2D3 whole entry, looked up): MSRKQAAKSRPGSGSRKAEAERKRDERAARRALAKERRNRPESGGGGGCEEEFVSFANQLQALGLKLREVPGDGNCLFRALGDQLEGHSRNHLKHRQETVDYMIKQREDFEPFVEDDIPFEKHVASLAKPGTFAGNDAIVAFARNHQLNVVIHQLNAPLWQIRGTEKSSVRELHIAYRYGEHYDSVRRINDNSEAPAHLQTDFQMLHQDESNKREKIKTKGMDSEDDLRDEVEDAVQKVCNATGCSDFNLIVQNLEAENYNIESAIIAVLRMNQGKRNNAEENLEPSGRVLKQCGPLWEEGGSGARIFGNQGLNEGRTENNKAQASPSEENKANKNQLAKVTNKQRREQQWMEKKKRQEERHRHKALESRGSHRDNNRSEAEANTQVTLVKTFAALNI
USP10 inh – inhibitors of human USP10 deubiquitinase; Q14694; purified USP10, Ub-rhodamine fluorescence, 60 min; inhibition, % at 20 µM; 1.1% of 47,000 active
USP7 block – blocks human USP7 ubiquitin-rhodamine cleavage. 0.3% of 47,000 active. AID 1645854. purified USP7, Ub-rhodamine cleavage fluorescence. Q93009. inhibition, % at 20 µM
UCHL1 block – human UCHL1 deubiquitinase inhibition. purified UCHL1, Ub-rhodamine cleavage fluorescence. inhibition, % at 20 µM. 0.2% of 47,000 active
* marks the source's active call; other numbers are inactive results. Hits are enriched below; roughly 1.7% of the tested compounds scored in any of these assays. Cut-off read from the data, not from the text of the source: active = inhibition above about 30%; inactive = the rest.

SMILES	OTUD3 inh	USP10 inh	USP7 block	UCHL1 block
CCC(=O)Nc1nc2cc(NS(=O)(=O)c3ccc(C)cc3)ccc2s1	-10	9	-7	4
CC(C)CC1NC(=O)C2CCCN2C1=O (centres undefined)	33*	17	-115	41*
CCNC(=O)c1cccnc1OC1CCN(C(=O)c2cc(C)cc(C)c2)C1 (centres undefined)	4	3	1	-2
C[C@@H]1CCC2(C)CC[C@]3(C)C(=CCC4[C@@]5(C)CCC(O)C(C)(C)C5CC[C@]43C)C2[C@H]1C (some centres undefined)	6	0	1	1
CC(C)=CCc1c2c(c3occ(-c4ccc(O)cc4)c(=O)c3c1O)C=CC(C)(C)O2	44*	30	2	10
Cc1ccc2nc(C(=O)N3CCN(CCOc4ccc(F)cc4)CC3)[nH]c2c1	-15	0	-2	-1
O=C1CCCN1CC(=O)N1CCCC1c1ccc(F)cc1 (centres undefined)	0	1	0	1
CCc1ccc(CN(C)C(=O)c2ccc(NS(=O)(=O)c3ccc(F)c(F)c3)cc2)cc1	9	38*	9	8
Cc1cc(CSc2ncccc2C(=O)Nc2ccnn2C(C)C2CC2)no1 (centres undefined)	0	-5	0	0
COc1ccc(S(=O)(=O)N2CCN(c3nnnn3-c3ccccc3)CC2)cc1	13	1	6	1
CCn1c(-c2nnc(SCC(=O)NCCc3nc4ccccc4[nH]3)o2)cc2ccccc21	4	1	46*	13
FC(F)(F)c1cccc(Nc2nc(-c3ccccn3)nc3ccccc23)c1	-4	22	13	6
CC/C=C/C1=C(CC(CC)CC2=C(CC(CC)CC3=C(CCC(=O)O)C(=O)OC3=O)C(=O)OC2=O)C(=O)OC1=O (centres undefined)	8	0	-14	2
Cc1ccn2cc(C(=O)N3CCC4(CC3)OCCO4)nc2c1	0	1	0	-4
COc1ccccc1-c1cccc(C2CCCN(C(=O)c3ccn[nH]3)C2)n1 (centres undefined)	-2	0	0	2
O=C(CCc1ccc(S(=O)(=O)N2CCOCC2)cc1)NC(c1ccccc1)c1ccccc1	6	0	1	0
Cc1ccc(-n2c(=O)[nH]c3c(C(N)=O)nc(-c4cccnc4)nc32)cc1	31*	-4	4	0
CN(Cc1ccccc1)S(=O)(=O)c1ccc(C(=O)Nc2ccccc2)cc1	2	6	1	3
O=C(Cn1c(=O)c2ccccc2c2ccccc21)Nc1ccc2c(c1)OCO2	33*	42*	27	9
COc1ccc(NC(=O)Cn2c(=O)n(CCCC(=O)NC3CCN(Cc4ccccc4)CC3)c(=O)c3ccccc32)cc1Cl	0	-2	-4	-3
O=C(Nc1cccnc1)C1c2ccccc2C(=O)N(c2ccccc2)C12CCCCC2 (centres undefined)	2	31*	10	0
C=C[C@]1(C)CC[C@]2(C)[C@@H](C1)[C@@H](O)C[C@H]1[C@]3(C)CCC[C@@]12OC3=O	-3	38*	0	-1
O=C(/C=C\c1ccc2c(c1)OCO2)Nc1c2c(nn1-c1ccc(Cl)cc1)CS(=O)(=O)C2	39*	18	6	3
Cc1cccc(NC(=O)Cn2cnc(-c3noc(-c4ccccc4)n3)c2)c1C	37*	26	24	7
CCn1cc2c(n1)c(=O)n(Cc1ccccc1)c(=O)n2CC(=O)NCc1ccc(C)cc1	35*	28	13	2
SMILES	OTUD3 inh	USP10 inh	USP7 block	UCHL1 block
COc1cccc(C(=O)Nc2ccc(SC(C)C(=O)Nc3ccc(C(N)=O)cc3)cc2)c1 (centres undefined)	0	36*	7	1
COC(=O)C1(Cc2ccc(O)cc2)OC(=O)C(O)=C1c1ccc(O)cc1 (centres undefined)	78*	-10	-54	37*
CCc1ccc(NC(=O)CSc2ccc(N3CCC(C(=O)NC4CC4)CC3)nn2)cc1	38*	10	10	5
COc1cccc(CC(=O)N[C@@H](C)c2nc3cc(-c4ccc(F)cc4)ncn3n2)c1	22	0	-3	0
CCOC(=O)N1CCC(NC(=O)c2sc(-c3ccc(F)cc3)nc2C)CC1	7	-2	2	0
O=C(CCCn1c(=O)c2ccccc2n(CC(=O)NCc2ccccc2Cl)c1=O)NCc1ccc2c(c1)OCO2	26	57*	27	6
CCN(CC)S(=O)(=O)c1ccc2c(c1)nc(CCC(=O)O)n2C	-21	-3	-7	-5
COC(=O)c1ccc(N2CCN(C(C)=O)CC2)c(NC(=O)COc2ccc([N+](=O)[O-])cc2)c1	2	43*	12	5
Cc1cccc(CN2C[C@H]3C[C@H](C(=O)N4CCOCC4)[C@@H](C2)O3)c1	3	0	2	-2
COc1cc(OCC(=O)NC(C)C)cc2c1C(=O)O[C@@H](C)CCCC(=O)CCCCC2	11	-3	3	0
Cc1cccc(NC(=O)COC(=O)c2sc3cc(F)ccc3c2Cl)c1	0	6	6	2
C=C[C@@]1(C)CC[C@@]2(C)[C@@H](CC[C@]3(C)C(C)=C(O)C(=O)C[C@H]23)C1	24	11	9	1
Cc1cc(O)c(C)c(O)c1C=O	4	3	3	1
CCOC(=O)c1ccc(NC(=O)c2cnc(N3CCOCC3)nc2)cc1	30*	-10	-2	-6
CCn1cc2c(n1)c(=O)n(Cc1ccc(C)cc1)c(=O)n2CC(=O)Nc1ccc(F)cc1	16	29	19	3
CC(C)=CCc1c2c(c3occ(-c4ccc(O)c(O)c4)c(=O)c3c1O)C=CC(C)(C)O2	81*	63*	-12	15
C/C=C/C=C/[C@@H]1Cc2cc(O)cc(O)c2O1	87*	33*	-76	61*
COC(=O)C1CCN(C(=O)CC[C@H]2CNC(=O)[C@@H]3[C@@H](CCN3Cc3cccc(Cl)c3)N2C)CC1	-3	-2	-1	-1
O=C(c1ccco1)N1CCN(c2ncnc3c2CCC3)CC1	7	0	-7	0
COc1ccc(NC(=O)Cn2cc(C(=O)c3ccc(Cl)cc3)c(=O)c3cc(F)ccc32)cc1	15	53*	25	6
N#Cc1ccc(-c2ccc(OCC(=O)Nc3ccc4c(c3)CCC4)cc2)cc1	42*	20	11	2
COc1ccc(OC)c(-n2c(SC)nnc2-c2c[nH]c3ccccc23)c1	-5	0	-4	-3
COc1ccc(CNC(=O)c2ccccc2NC(=O)c2ccc(F)cc2)cc1	17	2	7	7
COc1ccc(CNC(=O)CCc2nnc3n(Cc4ccccc4Cl)c(=O)c4ccccc4n23)cc1	33*	14	7	9
Cc1ccc(Cn2c(=O)c3ncccc3n(CC(=O)NCc3ccc(F)cc3)c2=O)cc1	45*	34*	3	3
CC(=O)c1ccccc1NC(=O)COc1ccc(-c2ccc(C#N)cc2)cc1	5	11	12	3
O=C1Nc2ccccc2C(=O)C1C(c1ccc(Cl)cc1)C1C(=O)Nc2ccccc2C1=O (centres undefined)	28	54*	10	12
